# Source: the supplement of paper PMC10338343
# ± gives the standard deviation.
# Tested on: EfPiwi piRISC loaded with piRNA #1 (26 nt)
# Assay: pre-steady-state target cleavage rate (min^-1); auxiliary factor: 500 nM Ephydatia muelleri Gtsf1; guide: piRNA #1 5'p-UGAGGUAGUAGGUUGUAUAGUAUCCA; MIWI and MILI are mouse PIWI proteins and EfPiwi is from a freshwater sponge; tags in brackets are library labels; higher = faster piRNA-guided slicing of the target
# Outline: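 A transcribed, DNA-blocked target RNA library […] was incubated at 33 °C for 0–8 or 0–960 min with 1 nM active affinity-purified piRISC carrying one synthetic guide, in HEPES–potassium acetate buffer with or without 500 nM GTSF1 partner protein. Uncleaved targets were then sequenced and normalised to depth and to weakly complementary targets. Data from three trials were pooled, with k3 capped at 0.0001 min^-1, and a burst-and-steady-state fit yielded the pre-steady-state cleavage rate.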
row,Sequence,pre-steady-state target cleavage rate
1,GGAGACCAUUCUAUACAACGUACUACCUCA,0.00402 ± 0.0025
2,GGAGUGGCAUACUAUACAACCUACUACCUCA,0.101 ± 0.029
3,GGAGUGGAUAGUAUACAACCUAGUACCUCA,0.00264 ± 0.0018
4,GGAGACCUAAGUAAACAACCUACUACCUCA,0.00575 ± 0.004
5,GGAGACCAUACUAUUCAACCUACUUCCUCA,0.00483 ± 0.0048
6,GGAGACCUAUGUAUACAACCUACAACCACA,< 0.0001
7,GGAGUGGAUACUAUACAACCAACUACCUGA,0.00303 ± 0.0013
8,GGAGUGGAUACUAUACAUCCUACUUCCUCA,0.00326 ± 0.0017
9,GGAGAGGAUACUAUACUACCUACUACCUGA,0.00353 ± 0.002
10,GGAGACCAUACUAUACAACCUUCUACCUGA,0.00624 ± 0.0044
11,GGAGUGGAUUCUAUACAACCUACUACGUCA,0.0027 ± 0.0024
12,GGAGACCAUUCUAUACAACCUUCUACCUCA,0.00336 ± 0.0032
13,GGAGUGGAUACUAUACAACCUACUACGUCA,0.00568 ± 0.0024
14,GGAGACCAUACUAUACAACCUACUAGCUGA,0.00669 ± 0.0037
15,GGAGUGGAUACUAUACAACCUACUACUUCA,0.104 ± 0.042
16,GGAGACCUUACUAUACAACCUGCUACCUCA,0.0174 ± 0.0079
17,GGAGACGAUACUAUACAACCUACUAACCUCA,0.0059 ± 0.0019
18,GGAGUGGAUACUAACAACCUACUACCUCA,0.00566 ± 0.0038
19,GGAGUGGAUACUAUACAUCCUACUACGUCA,0.0038 ± 0.0013
20,GGAGAGGAUACUAUACAGCCUACUACCUCA,0.105 ± 0.04

row,Sequence,pre-steady-state target cleavage rate
1,GGAGACCAUAGUAUACAACCUACUACCUGA,0.00396 ± 0.0018
2,GGAGUGGAUACUAUACAACCUACUACCAUCA,0.00588 ± 0.0026
3,GGAGACCUUAACUAUACAACCUACUACCUCA,0.113 ± 0.039
4,GGAGACUAUACUAUACAACCUACUACCUCA,0.0352 ± 0.014
5,GGAGUGGAUACAAUACAUCCUACUACCUCA,0.00574 ± 0.0025
6,GGAGACCUAACUAUACAACGUAGUACCUCA,0.00322 ± 0.0027
7,GGAGACCAUACUAUAACAACCUACUACCUCA,0.00662 ± 0.0038
8,GGAGACCAUACUAUACAACCUACCACCUCA,0.00474 ± 0.0033
9,GGAGUGGUUACUAUACAACCAACUACCUCA,0.0036 ± 0.0014
10,GGAGUGGAUACUAUACAACCUACAUACCUCA,0.00344 ± 0.0016
11,GGAGUGGAUACUAUACAACCAUACUACCUCA,0.00742 ± 0.0033
12,GGAGAGGAUACUAUACAAGCUACUACCUGA,0.00442 ± 0.0019
13,GGAGACGAUACUAUACUACCUAGUACCUCA,0.00268 ± 0.0016
14,GGAGACCUAACUAUACAACCUACUCCCUCA,0.00341 ± 0.0031
15,GGAGUGGGAUACUAUACAACCUACUACCUCA,0.143 ± 0.046
16,GGAGACGAUACUAUAAAACCUACUACCUCA,0.00426 ± 0.0022
17,GGAGUGGAUACUAUAGAACGUACUACCUCA,0.00156 ± 0.0015
18,GGAGUGGAUACUAUCACAACCUACUACCUCA,0.0265 ± 0.011
19,GGAGACCUAUGAACACAACCUACUACCUCA,0.00896 ± 0.0044
20,GGAGACGAUACUAUACAACCUACUACCCA,0.00543 ± 0.0019
